Eight sequences from publication PMC8384837, “Expanding the binding specificity for RNA recognition by a PUF domain” can be followed below.

What all share (assay): yeast three-hybrid, YBZ-1, SC-Leu-His + 0.5 mM 3-AT, 4 days
Holding throughout (details): tags: N-Gal4 AD-HA kept; label: inside an RPR1-promoter hybrid RNA with tandem MS2 sites; ssRNA

One experiment addresses PUM1 PUF domain R8-RWT (Homo sapiens, UniProt Q14671 828-1176, N1122R;Y1123W;Q1126T). A digest of the protocol:
(§1)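 The interaction score is the log change in how often each variant appears, from input to selection. Frequencies came from PCR-amplified, Illumina-sequenced repeat regions of Pumilio-1 PUF domain libraries grown in strain YBZ-1 (LexA–MS2 coat fusion, HIS3 reporter) alongside matching RNA elements. Input plates were SC-Leu and selection plates were SC-Leu-His + 0.5 mM 3-AT, each for four days, and the log2 calculation used a pseudocount of 1 where a variant was absent.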

The target of a further experiment is PUM1 PUF domain R8-RWK (Homo sapiens, UniProt Q14671 828-1176, N1122R;Y1123W;Q1126K). The essentials: as §1
The next experiment deals with PUM1 PUF domain R8-RFH (Homo sapiens, UniProt Q14671 828-1176, N1122R;Y1123F;Q1126H). A digest of the protocol:
as §1

The target in the next experiment is PUM1 PUF domain R7-RRK (Homo sapiens, UniProt Q14671 828-1176, S1079R;N1080R;E1083K). The essentials:
as §1

The target in a further experiment is PUM1 PUF domain R4-FHR (Homo sapiens, UniProt Q14671 828-1176, N971F;Q975R). The essentials:
as §1

A further experiment concerns the target PUM1 PUF domain R4-RHG (Homo sapiens, UniProt Q14671 828-1176, N971R;Q975G). The essentials: as §1
For the next experiment, the target named is PUM1 PUF domain R2-DWE (Homo sapiens, UniProt Q14671 828-1176, N899D;Y900W;Q903E). The essentials: as §1
A further experiment deals with T1, PUM1 PUF domain R6-VWK (Homo sapiens, UniProt Q14671 828-1176, N1043V;Y1044W;Q1047K).
T1 sequence: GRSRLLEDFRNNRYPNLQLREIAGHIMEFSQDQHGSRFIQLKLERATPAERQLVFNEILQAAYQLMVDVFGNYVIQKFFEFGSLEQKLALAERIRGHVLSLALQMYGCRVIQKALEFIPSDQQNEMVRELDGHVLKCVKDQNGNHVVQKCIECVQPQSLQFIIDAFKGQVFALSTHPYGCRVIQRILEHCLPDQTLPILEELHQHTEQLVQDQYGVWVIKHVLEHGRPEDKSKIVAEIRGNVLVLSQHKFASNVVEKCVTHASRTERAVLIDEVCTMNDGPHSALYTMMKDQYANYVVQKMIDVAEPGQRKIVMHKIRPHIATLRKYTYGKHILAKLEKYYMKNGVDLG
The essentials:
as §1

The target of a further experiment is PUM1 PUF domain R2-DWQ (Homo sapiens, UniProt Q14671 828-1176, N899D;Y900W). The essentials:
as §1

The next experiment concerns the target PUM1 PUF domain R2-LFV (Homo sapiens, UniProt Q14671 828-1176, N899L;Y900F;Q903V). A digest of the protocol: as §1
Another experiment has as its target PUM1 PUF domain R5-RGQ (Homo sapiens, UniProt Q14671 828-1176, C1007R;R1008G). The essentials:
as §1

A further experiment addresses PUM1 PUF domain R5-RGW (Homo sapiens, UniProt Q14671 828-1176, C1007R;R1008G;Q1011W). A digest of the protocol:
as §1

In another experiment the target is PUM1 PUF domain R5-KGD (Homo sapiens, UniProt Q14671 828-1176, C1007K;R1008G;Q1011D). A digest of the protocol:
as §1

For “GGCUAGAACUAGUGGAUCCCCCGGCGCCCGGCGGCUCGAGCCCGGGUAAGCGUAAAUAGUCUGCAUGCCGCCGGGCGCCAUGCCUGCAGGUCGACUCUAGAAAACAUG”, the results for the binding signal with PUM1 PUF domain R8-RWT, with PUM1 PUF domain R8-RWK and with PUM1 PUF domain R8-RFH were 5.51 log2 enrichment (interaction score), 6.98 log2 enrichment (interaction score) and 4.72 log2 enrichment (interaction score), respectively.
In the case of “GGCUAGAACUAGUGGAUCCCCCGGCGCCCGGCGGCUCGAGCCCGGGUAAGUUUAAAUAGUCUGCAUGCCGCCGGGCGCCAUGCCUGCAGGUCGACUCUAGAAAACAUG”, the binding signal with PUM1 PUF domain R7-RRK was 4.3 log2 enrichment (interaction score).
Regarding “GGCUAGAACUAGUGGAUCCCCCGGCGCCCGGCGGCUCGAGCCCGGGUAAGUGUAUAUAGUCUGCAUGCCGCCGGGCGCCAUGCCUGCAGGUCGACUCUAGAAAACAUG”, the binding signal with PUM1 PUF domain R4-FHR is 3.37 log2 enrichment (interaction score); with PUM1 PUF domain R4-RHG, 4.05 log2 enrichment (interaction score).
As for “GGCUAGAACUAGUGGAUCCCCCGGCGCCCGGCGGCUCGAGCCCGGGUAAGUGUAAAGAGUCUGCAUGCCGCCGGGCGCCAUGCCUGCAGGUCGACUCUAGAAAACAUG”, in the experiment with PUM1 PUF domain R2-DWE, the binding signal is 9.59 log2 enrichment (interaction score).
On to “GGCUAGAACUAGUGGAUCCCCCGGCGCCCGGCGGCUCGAGCCCGGGUAAGUGAAAAUAGUCUGCAUGCCGCCGGGCGCCAUGCCUGCAGGUCGACUCUAGAAAACAUG”, for which the binding signal with PUM1 PUF domain R6-VWK is 7.03 log2 enrichment (interaction score).
As to “GGCUAGAACUAGUGGAUCCCCCGGCGCCCGGCGGCUCGAGCCCGGGUAAGUGUAAAAAGUCUGCAUGCCGCCGGGCGCCAUGCCUGCAGGUCGACUCUAGAAAACAUG”, the binding signal with PUM1 PUF domain R2-DWQ was 7.04 log2 enrichment (interaction score); with PUM1 PUF domain R2-LFV, 4.38 log2 enrichment (interaction score).
Consider “GGCUAGAACUAGUGGAUCCCCCGGCGCCCGGCGGCUCGAGCCCGGGUAAGUGUACAUAGUCUGCAUGCCGCCGGGCGCCAUGCCUGCAGGUCGACUCUAGAAAACAUG”, for which the binding signal in the experiment with PUM1 PUF domain R4-RHG is 4.02 log2 enrichment (interaction score).
For the sequence “GGCUAGAACUAGUGGAUCCCCCGGCGCCCGGCGGCUCGAGCCCGGGUAAGUGUCAAUAGUCUGCAUGCCGCCGGGCGCCAUGCCUGCAGGUCGACUCUAGAAAACAUG”, the binding signal is 2.62 log2 enrichment (interaction score) in the experiment with PUM1 PUF domain R5-RGQ, 2.31 log2 enrichment (interaction score) in the experiment with PUM1 PUF domain R5-RGW and 3.76 log2 enrichment (interaction score) with PUM1 PUF domain R5-KGD.
